Assay outcomes (PubChem)
Compounds with a hit are over-represented: about 8% of the library has one in this group of screens.
VP16 counter = counter-screen for ROR gamma inhibitors: Gal4-VP16 reporter | Drosophila S2 Gal4-VP16 UAS-luciferase, luminescence, 20 h | Potency, µM (top dose mostly 53.6 µM), usual class: inhibitors | 310,000 compounds, 3.5% hits | AID 2546;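 further: Gal4-VP16 expression switched on by copper sulfate through the metallothionein promoter; nearly all actives have a fitted effect of over 50% in size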
ELG1 repair inh = inhibitors of ELG1-dependent DNA repair in HEK293T cells | HEK293T ELG1-luciferase reporter, luminescence, 16 h; DNA damage induced by 5-fluorouridine | Potency, µM (series often up to 46.1 µM), usual class: inhibitors | AID 504467 | 330,000 compounds, 2.3% hits; further: nearly all actives have a fitted effect of over 55% in size
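DMSO vehicle served as the neutral condition. Each well held 2,000 cells given 5-fluorouridine plus compound; after 16 hr at 37 °C/5% CO2, ONE-Glo was added and luciferase measured 30 min later.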
RORg inh = inhibitors of mouse ROR gamma transcriptional activity; Drosophila S2 Gal4-RORgamma UAS-luciferase reporter, 20 h; Potency, µM (top dose mostly 53.6 µM), most hits filed as inhibitors; P51450; AID 2551; 310,000 compounds, 5.4% hits; further: nearly all actives have a fitted effect of over 60% in size
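Drosophila Schneider cells stably carrying a metallothionein-driven Gal4 DBD–ROR gamma fusion and a UAS-Photinus luciferase reporter were exposed to compound for 1 hr, then induced with copper sulfate (700 uM final) for 20 hr at ambient temperature before luminescence reading.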
Coupling enz = counter-screen for Giardia aldolase inhibitors: coupling enzyme system. coupling enzyme system counterscreen, AmpLite Red fluorescence. activity change, negative = inhibition, % at 58.2 µM, hits read low. 290,000 compounds, 0.67% hits. AID 2472; in the data active means activity change below about -30%
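Counterscreen lacking aldolase: glyceraldehyde-3-phosphate coupling-enzyme reagent preincubated 10 min at RT with compound (at 57.5 uM final), then substrate/coupling system with AmpLite Red added; fluorescence read at 525/598 nm after 20 min RT.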
TSHR antag = antagonists of human thyroid stimulating hormone receptor. activity change, negative = inhibition, % at 11.5 µM. 330,000 compounds, 0.2% hits. AID 504810. TSHR-expressing cells, TSH-stimulated cAMP HTRF, 2 h; stronger effect = lower value;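 active means activity change below a set negative limit, meaning inhibition stronger than a set level, cut at about -70% in these data; inconclusive means activity change between two set negative limits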
Target sequence (P16473 whole entry, looked up): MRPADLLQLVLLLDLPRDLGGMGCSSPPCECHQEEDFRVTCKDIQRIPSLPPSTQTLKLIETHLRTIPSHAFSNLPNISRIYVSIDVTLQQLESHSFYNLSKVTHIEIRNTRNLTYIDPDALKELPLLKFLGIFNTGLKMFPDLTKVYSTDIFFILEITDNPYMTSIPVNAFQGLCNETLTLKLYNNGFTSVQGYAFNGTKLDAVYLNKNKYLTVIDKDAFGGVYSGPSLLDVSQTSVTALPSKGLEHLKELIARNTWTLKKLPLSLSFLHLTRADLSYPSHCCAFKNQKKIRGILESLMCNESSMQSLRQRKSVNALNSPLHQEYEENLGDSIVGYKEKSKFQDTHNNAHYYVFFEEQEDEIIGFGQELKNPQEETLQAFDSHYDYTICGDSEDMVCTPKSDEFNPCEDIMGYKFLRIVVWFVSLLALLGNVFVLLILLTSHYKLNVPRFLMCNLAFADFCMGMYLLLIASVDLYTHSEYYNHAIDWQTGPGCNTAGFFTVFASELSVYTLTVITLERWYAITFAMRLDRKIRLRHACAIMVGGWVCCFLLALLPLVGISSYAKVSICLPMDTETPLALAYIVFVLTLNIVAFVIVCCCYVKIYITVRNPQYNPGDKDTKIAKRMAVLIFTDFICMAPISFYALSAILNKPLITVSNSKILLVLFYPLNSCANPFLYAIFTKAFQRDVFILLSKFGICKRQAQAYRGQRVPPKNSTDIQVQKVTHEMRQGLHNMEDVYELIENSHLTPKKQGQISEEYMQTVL
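TSHR-expressing cells were treated with compounds, then stimulated with TSH at EC80 (4nM final) for 2 hours at 37 deg C. Cellular cAMP was measured by HTRF competition between lysate cAMP and cAMP-d2 for a cryptate-labelled anti-cAMP antibody.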
Numbers stand for hits; – = inactive; ? = inconclusive; · = no result shown; [ ] = another dose, or the depositor's remark. Unless noted, the call rests on the fitted dose curve; in most records, active means well fitted curve in the direction sought with a large enough effect; inconclusive means small, poorly fitted or top-dose-only effect, or another doubt; inactive means no such curve, though single readings can be large; an effect the other way counts as inactive or inconclusive.

SMILES	VP16 counter	ELG1 repair inh	RORg inh	Coupling enz	TSHR antag
O=C(NC(=S)NCc1ccco1)c1cccc(Cl)c1	8.9µM	–	6.3µM	·	–
O=C(C1CCC(Cn2c(=S)[nH]c3ccccc3c2=O)CC1)N1CCN(c2ccccn2)CC1 (stereo unspecified)	?	5.2µM	5.6µM	–	–
CNc1snc(C)c1C(=O)OCC(=O)Nc1ccc(C)cc1F	·	13µM	·	·	–
COc1ccc(C(=O)/C=C2/C(=O)Nc3ccccc32)cc1OC	?	–	?	–	–
CN(C)c1ccc(/C=N/NC(=O)c2ccccn2)cc1	?	?	–	–	–
O=C(c1cc(C(F)(F)F)cc(C(F)(F)F)c1)N1CCC2(CCCN(c3ncccn3)C2)CC1	?	·	?	–	·
CC(=O)c1cccc(NS(=O)(=O)c2ccc(N/C=C/C(=O)c3ccc(F)cc3)cc2)c1	4.5µM	?	?	–	-73
COc1ccc(NC(=O)c2cc(S(=O)(=O)N3CCCC3)ccc2C)cn1	·	–	·	·	–
Cc1nccn1CCOc1ccccc1Cl	–	–	?	–	–
COCC(=O)N1CCC(Oc2ccc(C(=O)NCc3cc(C)n(C)n3)cc2)CC1	–	–	–	·	–
O=C(CCN1CCN(c2ccccc2)CC1)NNC(=S)Nc1ccccc1Cl	–	–	8.91µM	–	–
CCC(C)C(=O)Nc1nc(C)c(-c2csc(Nc3cc(Cl)ccc3OC)n2)s1 (stereo unspecified)	?	?	?	–	–
COc1cccc(NC(=O)COC(=O)c2c(F)cccc2F)c1	–	–	–	–	–
O=C(Nc1ccc(N2CCN(c3ncccc3C(F)(F)F)CC2)nc1)c1cccs1	–	21µM	?	–	–
O=C(Cc1ccccc1)Nc1cccc(-c2nc3ncccc3o2)c1	–	–	–	–	–
CCN(Cc1ccncc1)S(=O)(=O)c1ccc(C(C)=O)cc1	7.9µM	6.5µM	–	–	–
CCOC(=O)N1CCC(=NNC(=O)c2ccccc2F)CC1	–	?	–	–	–
CCN(CC(=O)Nc1cc(Cl)ccc1-n1cncn1)Cc1nc2ccccc2c(=O)[nH]1	·	8.2µM	·	·	–
C=CCNC(=S)N/N=C/c1ccc(C)c([N+](=O)[O-])c1	4.47µM	–	1.12µM	–	–
CC1=NN(c2ccccc2)C(=O)/C1=C\C=C\c1ccccc1	?	18µM	8.9µM	–	–
COc1cc(OC)cc(C(=O)NC(=S)N2CCCCC2c2cccnc2)c1 (stereo unspecified)	4µM	–	–	–	–
COC(=O)c1sc(N)c(C(=O)OC)c1Cn1ncc(Cl)c(Cl)c1=O	13µM	–	?	–	–
O=C(CCNC(=O)c1ccc(Cl)cc1)Nc1ccc(S(=O)(=O)N2CCOCC2)cc1	·	–	·	·	–
CN(C)S(=O)(=O)c1ccc(C(=O)OCc2nnc(-c3ccccc3)o2)cc1	–	?	–	–	–
CCOc1cccc(C(=O)Nc2ccc3oc(Cc4ccc(Cl)cc4)nc3c2)c1	–	18µM	–	–	–
SMILES	VP16 counter	ELG1 repair inh	RORg inh	Coupling enz	TSHR antag
N#Cc1cccc(-c2nc3cnc(Nc4ccccc4)nc3n(C[C@H]3CCCO3)c2=O)c1	–	·	–	–	·
CC(C)N(C(=S)NC1CCCCC1)c1ccccc1	?	–	11µM	–	–
C/C(=N\NC(=O)c1cc(C)[nH]n1)c1cccs1	10µM	?	13µM	–	–
Clc1ccc(/C=N/Nc2nnc(Cl)c3ccccc23)cc1	–	?	?	–	–
Cc1cc(C)c(NC(=O)CCCn2c(=O)oc3ccccc32)c(C)c1	·	–	·	·	–
C#CCn1c(=NC(=O)c2ccc(S(=O)(=O)N3CCc4ccccc4C3)cc2)sc2cc(S(N)(=O)=O)ccc21	10µM	?	11.2µM	–	–
O=C(CCc1ccc(S(=O)(=O)NCCc2ccccc2)cc1)Nc1ccc2c(c1)OCCO2	–	13µM	–	–	–
O=C1CCCC2CCCCN12 (stereo unspecified)	–	·	–	–	·
COC(=O)c1cc(OC)c(OC)cc1NC(=S)N1CCN(c2ccccn2)CC1	–	?	11µM	–	–
COC(=O)C1=C(C(=O)OC)[C@@H]2N(C)c3ccccc3[C@@]23C[C@@H](C(=O)OC)N(S(=O)(=O)c2ccc(C(F)(F)F)cc2)C3=N1	·	·	·	–	·
CCCCCCc1cc2cc(-c3nnc(-c4ccccc4O)o3)c(=O)oc2cc1O	–	?	–	–	–
COCCn1c(=NC(=O)c2ccc(S(=O)(=O)N3CCc4ccccc4C3)cc2)sc2cc(S(N)(=O)=O)ccc21	–	–	–	–	–
Cc1cccc(C)c1NC(=O)CCCSc1nnc(-c2ccc(Cl)cc2)n1-c1ccccc1	–	21µM	?	–	–
O=C(N/N=C/c1sc(N2CCOCC2)nc1-c1ccccc1)c1cccc(S(=O)(=O)N2CCCC2)c1	–	5.2µM	?	–	–
Cc1cccc(NC(=O)NCc2ccc3c(c2)OCO3)c1	?	?	?	–	–
C=CC[C@@H]1C=C[C@H](Oc2ccc(C)cc2)[C@H](COC(=O)NCc2cccc3ccccc23)O1	–[10 µM]	·	–[10 µM]	–	·
Cc1c(Cl)cccc1NC(=S)NCCc1ccc(F)cc1	3.5µM	–	4.5µM	–	–
C=CCn1c(-c2csc(-c3ccccc3)n2)n[nH]c1=S	0.71µM	·	4µM	–	·
O=C(O)[C@H]1CN[C@H](C(=O)O)C1	–	·	–	–	·
Cc1ccccc1N1CCN(C2=NC(=O)/C(=C\c3cccs3)S2)CC1	–	?	?	–	–
CON	–	·	–	–	·
Cc1[nH]n(C(N)=S)c(=O)c1N=Nc1ccc2ccccc2c1	3.98µM	?	1µM	–	–
COC(=O)c1ccc2nc(NC(=O)C3CCCCC3)sc2c1	–	?	–	–	–
Cc1cc(C)cc(NC(=S)Nc2ccccn2)c1	4.5µM	–	1.1µM	–	–
O=C(CCN1CCc2ccccc2C1)c1ccc2c(c1)OCCO2	4.47µM	–	3.16µM	–	–
SMILES	VP16 counter	ELG1 repair inh	RORg inh	Coupling enz	TSHR antag
CCOc1cc(/C=C2/C(=O)ON=C2C)ccc1O	?	–	?	–	–
CC1=C(C)/C(=N\OS(=O)(=O)c2ccc(C)cc2)C=CC1=O	2µM	?	5µM	-85	–
O=[N+]([O-])c1ccc(C[n+]2ccc(Cc3ccccc3)cc2)cc1	–	?	–	-42.2	–
COc1ccc2oc(C(=O)OCc3nnc(-c4ccccc4)o3)c(C)c2c1	·	–	·	·	–
CSc1ccc(/C=C(\NC(=O)c2ccc(C)cc2)C(=O)NN)cc1	–	18µM	–	–	–
O=C(COC(=O)c1ccc(O)cc1O)NC(=O)NCc1ccccc1	·	–	·	·	–
c1ccc(-c2noc(-c3cccc4ccccc34)n2)nc1	10µM	?	?	–	–
